Screening data (PubChem)
A selection: hits, their analogues and other compounds. The true share with any hit is near 21%.
Sm TGR block: qHTS Assay for the Inhibitors of Schistosoma Mansoni Peroxiredoxins; purified TGR, DTNB reduction, TNB absorbance 405 nm; Potency, µM (doses to about 114 µM), without a hit: top-dose activity change, negative = inhibition, most hits filed as inhibitors; 360,000 compounds, 3% hits; AID 485364, 2010; further: potency means the concentration at half of the fitted maximal effect; on the % scale 0 is the no-effect control and ±100 the full control effect; nearly all actives have a fitted effect of over 60% in size
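Kinetic colorimetric format: TGR-catalysed, NADPH-driven DTNB reduction monitored via TNB absorbance. Enzyme dispensed at 20 nM; compound exposure 15 min at room temperature before reaction start.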
Pf growth 96h: Primary qHTS for delayed death inhibitors of the malarial parasite plastid, 96 hour incubation; Potency, µM (series often up to 28.7 µM), inactives show at the highest dose activity change, negative = inhibition, actives largely listed as inhibitors; AID 504834, 2011; 320,000 compounds, 6.9% hits; P. falciparum luciferase reporter growth, 96 h; further: potency means the concentration at half of the fitted maximal effect; on the % scale 0 is the no-effect control and ±100 the full control effect
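Erythrocytes infected with luciferase-expressing P. falciparum were dispensed at 2% hematocrit and 0.05% parasitemia (final), then incubated with compounds 96 hours at 37 C in 5% CO2. Luminescence after detection reagent addition reported growth.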
Pf growth 48h: Primary qHTS for delayed death inhibitors of the malarial parasite plastid, 48 hour incubation; AID 504832, 2011; 310,000 compounds, 5.9% hits; P. falciparum luciferase growth in erythrocytes, 48 h; Potency, µM (top dose mostly 28.7 µM), without a hit: at the top dose activity change, negative = inhibition, usual class: inhibitors; further: potency means the concentration at half of the fitted maximal effect; on the % scale 0 is the no-effect control and ±100 the full control effect
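Cell-based growth assay: transgenic P. falciparum expressing firefly luciferase, cultured in red cells within RPMI 1640 containing 0.5% w/v Albumax, 24 mM bicarbonate and gentamycin. A drop in luciferase activity indicates inhibition.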
CHX counter: Cycloheximide Counterscreen for Small Molecule Inhibitors of Shiga Toxin; cell reporter, cycloheximide protein synthesis inhibition counterscreen; max response, %; 300,000 compounds, 12% hits; AID 2314, 2010; in the data active means max response mostly above about 13%, no sharp cut-off; inactive means mostly below about 14%; further: read at 38.3 µM for the half of the compounds with a filed dose; 0% is about no effect
Shiga inhibitor: A qHTS for Small Molecule Inhibitors of Shiga Toxin; Vero cells, Shiga toxin protein synthesis inhibition reporter; inhibition, % at 38.7 µM; 290,000 compounds, 9.2% hits; AID 2315, 2010; in the data active means inhibition mostly above about 28%, no sharp cut-off; inactive means mostly below about 43%; further: 0% is about no effect
NS1 function inh: qHTS Assay for Inhibitors of Influenza NS1 Protein Function. Potency, µM (top dose mostly 46.1 µM), inactives show top-dose activity, positive = more growth. 270,000 compounds, 0.4% hits. AID 2326, 2010; calls by dose curve; further: potency means the concentration at half of the fitted maximal effect; actives are rising curves; nearly all actives have a fitted effect of over 50% in size
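Read-out: OD600 growth recovery of NS1-expressing budding yeast. Cells grown overnight at 30C in -URA glucose medium, washed, resuspended and diluted 1:100 in 2% galactose assay medium, pH 6.0. Same strain lacking NS1 served as positive control.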
Starred values were filed as active, the others as inactive; i = inactive; ? = inconclusive; · = not tested or not shown; [ ] = another dose, or the depositor's remark. Unless noted, the call rests on the fitted dose curve; in most records, active means well fitted curve in the direction sought with a large enough effect; inconclusive means small, poorly fitted or top-dose-only effect, or another doubt; inactive means no such curve, though single readings can be large; an effect the other way counts as inactive or inconclusive.

SMILES	Sm TGR block	Pf growth 96h	Pf growth 48h	CHX counter	Shiga inhibitor	NS1 function inh
O=C(COc1ccccc1-c1nc(-c2ccccc2)no1)Nc1ccccc1[N+](=O)[O-]	-10.8%	·	·	·	·	·
COC(=O)[C@@]12CCCCN1[C@H](c1ccc(-c3ccc(OC)cc3)cc1)[C@H]1C(=O)N(C)C(=O)[C@H]12	-13.4%	-26.0%	?	·	·	·
O=C(NCCCl)c1ccc(OCc2ccccc2)cc1Cl	18.8%	200.3%	77.8%	34.2*	66.0*	·
CCOC(=O)N1CCc2c(sc3c2c(=O)n(-c2ccc(CC)cc2)c(=O)n3CC(=O)c2ccccc2)C1	-0.3%	·	·	·	·	·
COCCN=c1scc(-c2cc(OC)ccc2OC)n1/N=C/c1c[nH]c2ccccc12	-1.1%	-89.4%	?	1.7	-15.5	?
Cc1ccc2nc(SCC(=O)Nc3cccc([N+](=O)[O-])c3)[nH]c2c1	7.1%	17.4%	9.2%	-2.4	-9.7	14.7%
CCOC(=O)CC(=O)CSc1nc2c(cc1C#N)CCCCC2	0.0%	?	5.9%	46.1*	83.6*	11.0%
CC(=O)Nc1cc(-c2ccc(F)cc2)[nH]n1	-2.5%	-3.3%	87.4%	24.0*	129.1	·
Cc1ccc(NC(=O)c2cccnc2)c([N+](=O)[O-])c1	16.0%	184.1%	39.8%	9.6	·	5.9%
CCCCC(=O)Nc1ccc(C(=O)Nc2ccc3c(c2)OCO3)cc1	-0.2%	·	2.8%	9.1	53.1	11.9%
COc1ccc(-n2c(C)c([N+](=O)[O-])c3ccc(O)c(CN4CCCCC4)c32)cc1	11.1%	·	·	-3.3	-7.2	-0.2%
CC(Sc1ccc(Cl)cc1)C(=O)Nc1ccccc1-c1ccccc1 (centres undefined)	-5.5%	-2.1%	2.33µM*	3.2	9.8	8.2%
CCCc1cc(=O)[nH]c(SCc2nc(-c3ccccc3)no2)n1	9.1%	·	·	·	·	·
CCOc1ccc(Nc2c3ccccc3nc3ccccc23)cc1	4.4%	2.08µM*	2.94µM*	16.8	35.5*	-68.8%
CC(C)Cc1nc2c(nnn2Cc2ccccc2F)c(=O)[nH]1	11.9%	9.28µM*	?	-1.6	-6.6	-4.6%
O=C(Nc1ccc(Cl)cc1)N(Cc1cccs1)Cc1cccs1	1.4%	?	?	14.0*	45.1*	-0.5%
Cc1cc(Nc2ccc(C)c(Cl)c2)nc(N2CCOCC2)n1	9.6%	?	?	7.5*	13.0	-52.8%
CCn1nc(C)c(Br)c1-c1nc(CS(=O)(=O)c2ccsc2)no1	15.6%	49.7%	24.6%	28.0*	25.7	-11.0%
CC(C)c1ccc(NC(=O)C(Cc2ccccc2)NS(=O)(=O)c2ccc3c(c2)oc(=O)n3C)cc1 (centres undefined)	6.7%	·	·	·	·	·
Cc1ccc(NC(=O)Nc2nc3c(s2)CCCCCC3)cc1C	6.4%	·	·	·	·	·
Cc1ccc(C(=O)N/N=C2\CC3CC=CC23)c(C)c1 (centres undefined)	-7.6%	1.7%	14.2%	62.6*	132.7*	·
COc1ccccc1-c1cc(C(F)(F)F)nc(N2CCN(c3ccccc3)CC2)n1	-26.9%	?	18.2%	0.7	-5.0	-3.3%
COc1ccc(/C=N/N=C2/CC(C)(C)Cc3n[nH]c(=O)cc32)cc1	12.6µM*	i	-19.5%	19.4	36.2*	·
COc1ccc(S(=O)(=O)N(C)CC(=O)NCc2ccco2)cc1	?	29.6%	?	0.7	10.4	14.5%
CC(C)CNC(=O)CN(c1ccccc1)S(=O)(=O)c1ccccc1[N+](=O)[O-]	-3.9%	5.86µM*	?	-6.0	1.5	5.6%
SMILES	Sm TGR block	Pf growth 96h	Pf growth 48h	CHX counter	Shiga inhibitor	NS1 function inh
COc1ncc(-c2ccc3c(c2)S(=O)(=O)c2cccc(C(=O)O)c2C3=O)cn1	0.2%	39.4%	34.5%	·	·	·
COc1ccc(CNC(=O)CCn2nc(C)c3c(C)n(-c4ccccc4)nc3c2=O)cc1OC	1.8%	·	·	·	·	·
COc1ccc(/C=C/C(=O)Nc2cc(C)on2)cc1	-2.0%	8.0%	?	42.2*	107.4*	-4.2%
O=c1cc2nc(-c3ccccc3F)nc(SCc3ccc(Br)cc3)n2[nH]1	7.5%	·	·	·	·	·
O=C(c1cc(F)c(F)cc1Cl)N1CCN(CCc2ccccc2)CC1	1.4%	-13.5%	-7.4%	-1.5	·	7.3%
CC(C)CN(C(=O)c1ccc(=O)n(C)n1)c1nc2ccccc2s1	-0.5%	141.8%	49.0%	15.1*	16.8	-34.4%
COc1cccc(CNC2CCCCCCC2)c1OC	-16.5%	-12.0%	0.2%	-1.3	-3.0	-7.8%
COc1ccc(C(OCC(O)CNCCc2ccccc2)c2ccc(OC)cc2)cc1 (centres undefined)	-16.9%	4.15µM*	9.28µM*	-5.8	-1.7	-5.4%
COc1ccc(O)c(-c2cc(-c3ccc(F)cc3)n[nH]2)c1	4.8%	-86.6%	?	50.3*	116.4*	-57.1%
CC1CCc2nn(CC(=O)Nc3ccc(F)cc3F)cc2C1 (centres undefined)	8.1%	2.94µM*	11.6%	-0.8	13.3	-8.3%
COc1ccc([N+](=O)[O-])cc1NC(=O)CSCc1ccc(Br)cc1	5.2%	13.5%	-0.5%	7.4	-3.0	-4.0%
O=C(Nc1ccccn1)c1ccc(Br)c(S(=O)(=O)N2CCCC2)c1	-2.2%	-27.3%	-22.0%	33.9*	50.3*	-17.4%
COC(=O)c1ccc(CS(=O)(=O)c2ccc(C)cc2)o1	11.2µM*	?	21.0%	-5.5	-8.3	2.6%
Cc1ccc(C(=O)NCc2cccnc2)cc1S(=O)(=O)N1CCCCCC1	0.7%	?	?	-1.1	-5.1	9.7%
N=c1n(CCN2CCCCC2)c2ccccc2n1CC(=O)c1ccc(Cl)c(Cl)c1	-5.9%	2.62µM*	1.47µM*	1.6	18.1	6.6%
COc1ccc2nc(C)cc(NCc3ccc(F)cc3)c2c1	-6.1%	2.62µM*	?	5.4	-5.4	-14.3%
Cc1ccc(NC(=S)N2CCCC2)cc1Cl	2.1%	14.0%	1.0%	16.1	18.0	-3.9%
CC(=O)Oc1ccccc1C(=O)O	·	2.2%	-0.5%	·	·	6.2%
COc1ccc(/C=N/OCC(=O)OCC(=O)N(C)c2ccccc2)cc1	-13.0%	32.6%	9.6%	·	·	·
COc1cc2c(cc1NC(=S)NC(=O)c1c(OC)cccc1OC)oc1ccccc12	1.4%	3.7µM*	4.15µM*	-1.1	-5.9	10.4%
Cc1cc(C)cc(NC(=O)CSc2nnc(-c3ccccc3)n2N)c1	3.1%	?	0.5%	14.3*	-9.8	2.7%
Oc1ccccc1N1CCN(c2ncnc3scc(-c4ccc(F)cc4)c23)CC1	-14.1%	?	13.1µM*	1.4	-3.2	-0.4%
